# Reference: PubChem BioAssay (NCI)
# About 79,000 compounds went through this panel and 15% of them were active in at least one assay; those are over-represented in the sample as a whole. A number with no mark means an inactive call. Calls of active or inactive are those of the source. No stated cut-off is given here; in the data, active means growth inhibition above about 70%; inactive means the rest.
# What was measured:
# [1] = NCI Yeast Anticancer Drug Screen. Data for the rad50 strain (AID 155);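 further: 0% = growth of vehicle-only cultures of the same strain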; details: S. cerevisiae rad50 strain growth inhibition, active compounds read high
# How it was run: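 Genetically altered yeast (DNA repair pathway); compound treatment; growth inhibition vs vehicle ctrl.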
# [2] = NCI Yeast Anticancer Drug Screen. Data for the mec2-1 strain (AID 157); details: S. cerevisiae mec2-1 strain, active compounds read high
# How it was run: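 mec2-1 yeast strain, carrying an alteration in DNA damage repair or cell cycle control, was exposed to compounds; growth inhibition was measured relative to vehicle-treated controls.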
# [3] = NCI Yeast Anticancer Drug Screen. Data for the sgs1 mgt1 strain (AID 161);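 further: 0% = growth of cultures given vehicle only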; details: S. cerevisiae sgs1 mgt1 strain, active compounds read high
# How it was run: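 Compounds are added to genetically altered yeast, and growth is compared with cultures given vehicle alone to give percent inhibition.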
# [4] = NCI Yeast Anticancer Drug Screen. Data for the cln2 rad14 strain (AID 165);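 further: 0% = growth equal to vehicle treated cultures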; details: S. cerevisiae cln2 rad14 strain, active compounds read high
# How it was run: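 Yeast carrying cln2 and rad14 alterations (cell cycle control and DNA damage repair) were exposed to compounds. Growth inhibition was measured against vehicle-treated controls.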
# [5] = NCI Yeast Anticancer Drug Screen. Data for the bub3 strain (AID 167); details: S. cerevisiae bub3 mutant strain, active compounds read high
# How it was run: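 Yeast carrying a defined mutation is treated with each compound, and growth is compared with that of vehicle-exposed cells to give inhibition.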
# [6] = NCI Yeast Anticancer Drug Screen. Data for the mlh1 rad18 strain (AID 175); details: S. cerevisiae mlh1 rad18 strain growth inhibition, active compounds read high
# How it was run: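 Growth inhibition of the yeast strain was measured after compound exposure and expressed relative to vehicle-treated controls. The strain carries defined defects in DNA damage repair.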
# [7] = at 5.0 µM (retest, dose inferred, filed as 0.5)
# [8] = at 50.0 µM (retest, dose inferred, filed as 5.0)
Structure (SMILES),"growth inhibition [1, 7]","growth inhibition [1, 8]",growth inhibition ([1]; at 50.0 µM),"growth inhibition [2, 7]","growth inhibition [2, 8]",growth inhibition ([2]; at 50.0 µM),"growth inhibition [3, 7]","growth inhibition [3, 8]",growth inhibition ([3]; at 50.0 µM),"growth inhibition [4, 7]","growth inhibition [4, 8]",growth inhibition ([4]; at 50.0 µM),"growth inhibition [5, 7]","growth inhibition [5, 8]",growth inhibition ([5]; at 50.0 µM),"growth inhibition [6, 7]","growth inhibition [6, 8]",growth inhibition ([6]; at 50.0 µM)
CC[C@@H](C)[C@@H]1NC(=O)C(NC(=O)C(CC(C)C)N(C)C(=O)C2CCCN2C(=O)C(C)O)C(C)OC(=O)C(Cc2ccc(OC)cc2)N(C)C(=O)C2CCCN2C(=O)C(CC(C)C)NC(=O)C(C)C(=O)C(C(C)C)OC(=O)C[C@H]1O (some centres not stated),51%,96% (active),81.3% (active),73% (active),99% (active),83.5% (active),58%,89% (active),83.2% (active),43%,74% (active),80.6% (active),28%,72% (active),85.2% (active),50%,98% (active),79.8% (active)
O=C(O)c1cccc2cccc(C(=O)O)c12.[Hg],99% (active),99% (active),99.4% (active),100% (active),100% (active),99.5% (active),100% (active),99% (active),99.7% (active),99% (active),99% (active),98.5% (active),99% (active),99% (active),99.2% (active),99% (active),99% (active),99.6% (active)
COc1cc(C2c3[nH]c4ccccc4c3[C@@H](Nc3ccc(C#N)cc3)[C@H]3COC(=O)N23)cc(OC)c1O (some centres not stated),19%,95% (active),73.8% (active),21%,91% (active),77.3% (active),-15%,61%,58.8%,-3%,57%,71.4% (active),-23%,70% (active),65.9%,21%,71% (active),50.8%
CCN1C(C)N1P(=S)(OC1CC(C)(C)N(O)C(C)(C)C1)OC1CC(C)(C)N(O)C(C)(C)C1 (configuration not stated),-2%,3%,45.9%,-6%,6%,91.3% (active),-3%,1%,32.2%,-3%,4%,90.3% (active),-5%,5%,98.1% (active),-5%,12%,14.6%
O=C1C(=O)C(Br)(Br)C(Br)=C1Br,-2%,4%,88.5% (active),1%,21%,88.2% (active),-4%,5%,95% (active),-1%,-2%,90.5% (active),-4%,-1%,93.5% (active),-4%,-4%,96.8% (active)
CC(=O)c1cc(CN(CCCl)CCCl)c(O)c(CN(CCCl)CCCl)c1O,5%,12%,90.5% (active),-13%,14%,77.7% (active),10%,34%,96.2% (active),4%,6%,63.1%,3%,6%,78.6% (active),-4%,45%,89.5% (active)
CC(=O)[O-].O=[N+]([O-])c1ccc([O-])c(C=NCCN=Cc2cc([N+](=O)[O-])ccc2[O-])c1.[Mn+3],15%,96% (active),91.8% (active),-2%,98% (active),79.2% (active),10%,93% (active),91.6% (active),19%,95% (active),48.2%,1%,94% (active),88.5% (active),12%,97% (active),93.3% (active)
CCCCCc1cc(OC(=O)CCCN(CC)CC)c2c(c1)OC(C)(C)[C@@H]1CCC(C)=C[C@@H]21,79% (active),97% (active),87% (active),30%,98% (active),91% (active),63%,99% (active),89.7% (active),49%,98% (active),90% (active),27%,99% (active),87.8% (active),74% (active),97% (active),91.7% (active)
O=[N+]([O-])/C=C\c1ccc2c(c1)OCO2,99% (active),100% (active),99.3% (active),100% (active),100% (active),99.5% (active),99% (active),99% (active),99.5% (active),100% (active),99% (active),98.8% (active),100% (active),94% (active),99% (active),100% (active),100% (active),99.5% (active)
